Activity calls are given as the source filed them.

Experiment [1] can be described thus: optical density shifts of acrAB sulA E. coli – strain DRC41, OD650, 48 h, E. coli filamentation inducer project, primary screen (AID 1152).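 Further: E. coli MC1000 strain DRC41 lacking acrAB efflux pump and sulA.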 The conditions noted are these: higher = more signal, called active from +8 up or from −8 down.
Experiment [2] is described as follows: probe aLefty1 binding on compound microarray – biochemical, small-molecule microarray, 635/667 nm fluorescence, primary screen (AID 1153).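 Further: score merges spot fluorescence with signal-to-noise ratio from the scanned slide images.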 Particulars: higher = more signal.
Experiment [3] can be described thus: plasmodial surface anion channel blockers, osmotic lysis – cell-based, P. falciparum Indochina, OD700, 1 h, primary screen (AID 1154). The conditions noted are these: P. falciparum Indochina infected RBC osmotic lysis, higher = more signal, called active from +8 up or from −8 down.
A short description of experiment [4]: plasmodial surface anion channel blockers, osmotic lysis – cell-based, P. falciparum Indochina, OD700, 2 h, primary screen (AID 1155).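 Further: lysis reports solute entry through the parasite surface anion channel PSAC.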 Particulars: P. falciparum Indochina infected erythrocytes, higher = more signal, called active from +8 up or from −8 down.
A short description of experiment [5]: changes in parasitized red cell lysis, either direction – P. falciparum Indochina, OD700, 3 h, PSAC antagonist project, primary screen (AID 1156). The conditions noted are these: P. falciparum-infected erythrocytes, osmotic lysis, higher = more signal, called active from +8 up or from −8 down.
Experiment [6] can be described thus: plasmodial surface anion channel blockers, osmotic lysis – cell-based, P. falciparum Indochina, OD700, 18 h, primary screen (AID 1157). The conditions noted are these: P. falciparum Indochina infected erythrocytes, osmotic lysis OD700, 18 h; higher = more signal, called active from +8 up or from −8 down.
The nature of experiment [7]: S6 kinase pathway phospho-S6 level changes – cell-based, A549, cytoblot, luminescence, serum-stimulated, primary screen (AID 1158).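 Further: serum-stimulated A549 lung adenocarcinoma cells; signal is phosphorylated S6 detected by cytoblot immunostaining with HRP secondary.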 The conditions noted are these: 5 h, higher = more signal.
In experiment [8] the target is NADPH oxidase 2 (Homo sapiens) (UniProt P04839). The experiment in a line: compounds shifting NOX2 Amplex Red fluorescence – cell-based, HEK293-NOX2, PMA-stimulated, NOX inhibitor project, primary screen (AID 1159). Further: test concentration not given here. Particulars: 45 min, higher = more signal, called active from +8 up or from −8 down.
Experiment [9] deals with NADPH oxidase 4 (Homo sapiens) (UniProt Q9NPH5). The experiment in a line: compounds shifting NOX4 Amplex Red fluorescence – cell-based, HEK293-NOX4, tetracycline-induced, NOX inhibitor project, primary screen (AID 1160). Particulars: HEK293-NOX4, Amplex Red H2O2 fluorescence, 45 min; higher = more signal, called active from +8 up or from −8 down.
The target of experiment [10] is NADPH oxidase 5 (Homo sapiens) (UniProt Q96PH1). The experiment in a line: compounds shifting NOX5 Amplex Red fluorescence – cell-based, HEK293-NOX5, NOX inhibitor project, primary screen (AID 1161). The conditions noted are these: HEK293-NOX5, ionomycin, 45 min, higher = more signal.
The nature of experiment [11]: compound effects on lung adenocarcinoma cell viability – A549, calcein-AM fluorescence, 48 h, basal, profiling panel (AID 1162). Further: test concentration not given here. The conditions noted are these: higher = more signal.
A short description of experiment [12]: compound effects on differentiated 3T3-L1 adipocyte viability – cell-based, 3T3-L1 adipocytes, calcein-AM fluorescence, 48 h, basal, profiling panel (AID 1163). Further: test concentration not given here. The conditions noted are these: 3T3-L1 adipocytes viability, higher = more signal.
A short description of experiment [13]: compound effects on hepatocellular carcinoma cell viability – HepG2, calcein-AM fluorescence, 48 h, basal, profiling panel (AID 1164). Further: test concentration not given here. Particulars: higher = more signal.
Experiment [14] can be described thus: compound effects on multiple myeloma cell viability – MM1S, calcein-AM fluorescence, 48 h, basal, profiling panel (AID 1165). Further: test concentration not given here. The conditions noted are these: higher = more signal.
The nature of experiment [15]: calcein-AM signal in unstimulated myeloma cells – cell-based, calcein-AM fluorescence, 48 h, PK04 Diversity Set, profiling panel (AID 1166).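 Further: cells grown under basal conditions without added stimulus; test concentration not given here.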 Particulars: RPMI8226 myeloma viability, higher = more signal.
Experiment [16] in a line: JC-1 mitochondrial signal, unstimulated HepG2 cells – cell-based, JC-1 fluorescence, 24 h, 100 nL compound, profiling panel (AID 1167). Further: test concentration not given here. Particulars: HepG2 mitochondrial potential, higher = more signal.
A short description of experiment [17]: JC-1 mitochondrial signal, unstimulated adipocytes – cell-based, JC-1 fluorescence, 3T3-L1 adipocytes, 24 h, 100 nL compound, profiling panel (AID 1168). Further: test concentration not given here. The conditions noted are these: JC-1 mitochondrial fluorescence, higher = more signal, called active from +8 up or from −8 down.
Experiment [18] in a line: JC-1 mitochondrial signal, unstimulated myeloma cells – cell-based, JC-1 fluorescence, RPMI8226, 24 h, 100 nL compound, profiling panel (AID 1169). Further: test concentration not given here. Particulars: JC-1 mitochondrial potential fluorescence, higher = more signal.
Experiment [19] in a line: JC-1 mitochondrial signal, unstimulated MM1S myeloma – cell-based, JC-1 fluorescence, 24 h, 100 nL compound, profiling panel (AID 1170). Further: test concentration not given here. Particulars: MM1S mitochondrial potential, higher = more signal.
Experiment [20] is described as follows: resazurin metabolic signal in A549 cells – cell-based, resazurin fluorescence, 24 h, PK04 Diversity Set, profiling panel (AID 1171). Further: test concentration not given here. The conditions noted are these: A549 viability, higher = more signal, called active from +8 up or from −8 down. (In general: Resazurin is reduced to fluorescent resorufin, in cell work by metabolically active cells.)

NADPH oxidase 4 (Homo sapiens), sequence (Q9NPH5 whole entry, looked up): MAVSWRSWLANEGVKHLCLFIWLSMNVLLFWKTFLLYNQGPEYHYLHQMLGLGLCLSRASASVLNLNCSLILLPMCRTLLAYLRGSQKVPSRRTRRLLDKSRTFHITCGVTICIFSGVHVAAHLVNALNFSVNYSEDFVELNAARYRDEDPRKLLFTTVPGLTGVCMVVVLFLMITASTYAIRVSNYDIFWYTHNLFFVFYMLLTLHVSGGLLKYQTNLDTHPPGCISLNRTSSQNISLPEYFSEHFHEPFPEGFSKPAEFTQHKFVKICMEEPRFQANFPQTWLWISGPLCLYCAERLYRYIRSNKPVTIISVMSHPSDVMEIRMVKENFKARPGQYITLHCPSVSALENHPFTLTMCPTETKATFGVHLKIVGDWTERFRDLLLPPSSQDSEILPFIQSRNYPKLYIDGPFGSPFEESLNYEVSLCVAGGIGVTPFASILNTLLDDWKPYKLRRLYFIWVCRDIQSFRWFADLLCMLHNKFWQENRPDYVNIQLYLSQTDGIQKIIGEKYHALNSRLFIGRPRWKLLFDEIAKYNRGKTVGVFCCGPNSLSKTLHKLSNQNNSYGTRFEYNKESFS
NADPH oxidase 5 (Homo sapiens), sequence (Q96PH1 whole entry, looked up): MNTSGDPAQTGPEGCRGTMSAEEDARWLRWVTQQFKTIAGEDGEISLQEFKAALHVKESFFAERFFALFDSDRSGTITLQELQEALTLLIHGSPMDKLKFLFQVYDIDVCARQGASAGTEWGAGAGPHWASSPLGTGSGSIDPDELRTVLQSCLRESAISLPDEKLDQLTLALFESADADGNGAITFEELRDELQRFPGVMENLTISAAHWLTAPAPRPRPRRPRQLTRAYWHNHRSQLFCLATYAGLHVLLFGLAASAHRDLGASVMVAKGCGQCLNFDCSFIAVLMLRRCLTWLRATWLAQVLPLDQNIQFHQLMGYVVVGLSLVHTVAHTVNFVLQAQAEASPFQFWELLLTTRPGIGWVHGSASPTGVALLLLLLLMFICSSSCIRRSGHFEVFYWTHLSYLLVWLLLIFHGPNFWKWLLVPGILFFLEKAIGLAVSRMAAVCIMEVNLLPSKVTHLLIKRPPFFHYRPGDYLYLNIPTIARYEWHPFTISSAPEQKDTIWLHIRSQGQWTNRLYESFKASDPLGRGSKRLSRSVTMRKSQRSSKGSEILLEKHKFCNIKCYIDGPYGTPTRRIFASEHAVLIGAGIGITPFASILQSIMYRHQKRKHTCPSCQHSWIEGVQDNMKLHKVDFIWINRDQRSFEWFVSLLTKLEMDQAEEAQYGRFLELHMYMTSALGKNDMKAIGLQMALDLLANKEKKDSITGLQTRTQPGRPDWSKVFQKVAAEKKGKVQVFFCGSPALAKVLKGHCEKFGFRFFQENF
NADPH oxidase 2 (Homo sapiens), sequence (P04839 whole entry, looked up): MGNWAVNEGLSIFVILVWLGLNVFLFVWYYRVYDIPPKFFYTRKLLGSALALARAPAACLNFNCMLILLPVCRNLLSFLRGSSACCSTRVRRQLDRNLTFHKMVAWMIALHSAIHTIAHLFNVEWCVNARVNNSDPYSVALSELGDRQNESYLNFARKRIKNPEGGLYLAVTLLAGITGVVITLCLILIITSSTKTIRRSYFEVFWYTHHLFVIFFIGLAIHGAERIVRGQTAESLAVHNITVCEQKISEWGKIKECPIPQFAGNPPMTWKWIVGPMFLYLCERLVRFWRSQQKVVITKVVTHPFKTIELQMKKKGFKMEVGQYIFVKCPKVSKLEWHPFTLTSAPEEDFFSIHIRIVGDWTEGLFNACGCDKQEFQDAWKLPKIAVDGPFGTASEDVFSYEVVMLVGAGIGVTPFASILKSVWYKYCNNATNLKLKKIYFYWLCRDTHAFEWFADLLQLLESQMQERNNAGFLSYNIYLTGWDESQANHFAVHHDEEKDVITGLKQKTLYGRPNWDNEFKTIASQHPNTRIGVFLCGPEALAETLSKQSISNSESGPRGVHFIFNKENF

Take `COc1ccc(NN2C(C(O)c3ccco3)C=CC3C(=O)N(C4CCCCC4)C(=O)C32)cc1` (stereo not given): the z-score in [1] was -0.636 (inactive); in experiment [3] it was 2.54 (inactive); in [4], 0.143 (inactive); in [5], 0.546 (inactive); in experiment [6] it was 0.0933 (inactive); in experiment [7], -0.686. For the same molecule, the z-score was -0.19 (inactive) in [8]; -0.842 (inactive) in experiment [9]; -1.1 in experiment [10]; -0.181 in experiment [11]; -0.637 in experiment [12]; 1.37 in experiment [13]. The z-score is 0.739 in experiment [14]; -0.023 in experiment [15]; 0.526 in [16]; -1.23 (inactive) in experiment [17]; 0.23 in experiment [18]; -1.23 in experiment [19]. Moreover, the z-score in experiment [20] is 0.405 (inactive). Moreover, the composite z-score in experiment [2] was 0.364.
For the molecule `C=CCOC(=O)[C@@H]1[C@H]2C(=O)O[C@H](c3ccccc3)[C@H](c3ccccc3)N2[C@H](c2ccc(OCCOC(=O)[C@H]3C[C@H]4C(=O)N[C@@H](CCCCN(C)C)C(=O)N4[C@H]3c3cccc(OCCO)c3)cc2)[C@@]12C(=O)Nc1ccc(I)cc12`, the z-score was -0.142 (inactive) in experiment [1]; 1.19 (inactive) in experiment [3]; 1.16 (inactive) in experiment [4]; -1.08 (inactive) in [5]; 0.865 (inactive) in [6]; -0.714 in experiment [7]. The z-score in experiment [8] was 1.53 (inactive); in [9], 1.18 (inactive); in [10], 1.29; in experiment [11], 0.0169; in [12], -0.859; in experiment [13] it was -0.102. Moreover, the z-score in experiment [14] is -0.671; in experiment [15], -0.654; in experiment [16] it was -0.89; in experiment [17], 1.12 (inactive); in experiment [18] it was -0.374; in experiment [19] it was -1.19. The z-score in experiment [20] is -0.299 (inactive). In experiment [2], the composite z-score was determined as 0.0665.
As for `COc1ccc(C(O)C2C=CC3C(=O)N(c4ccccc4)C(=O)C3N2Nc2ccc(C#N)cc2)c2ccccc12` (stereo not given), the z-score is -1.2 (inactive) in experiment [1]; 9.06 (active) in experiment [3]; 2.06 (inactive) in experiment [4]; 0.361 (inactive) in experiment [5]; 1.44 (inactive) in [6]; -1.03 in experiment [7]. Further, the z-score in experiment [8] was -1.44 (inactive); in experiment [9], -3.09 (inactive); in experiment [10], -2.29; in [11], -0.716; in experiment [12], -1.07; in [13] it was 0.66. For the same molecule, the z-score was 0.395 in [14]; -1.04 in [15]; -1.56 in experiment [16]; -0.246 (inactive) in [17]; 0.423 in experiment [18]; -0.117 in experiment [19]. Besides, the z-score in experiment [20] is 0.0226 (inactive). In experiment [2], this molecule gave a composite z-score of 0.481.
With `C=C1C2CC3C(=C4C(CO[C@@H]4[C@H]4CCCN4S(=O)(=O)c4ccccc4[N+](=O)[O-])C4C(=O)N(C)C(=O)C34)CC2C(=O)N1C` (stereo not given in full), the z-score is -0.523 (inactive) in experiment [1]; 4.07 (inactive) in [3]; 0.0975 (inactive) in experiment [4]; -0.513 (inactive) in experiment [5]; -0.0387 (inactive) in experiment [6]; 0.0973 in experiment [7]. The z-score in experiment [8] is 0.228 (inactive); in experiment [9], 0.569 (inactive); in experiment [10] it was 0.751; in experiment [11], -0.704; in [12] it was 0.332; in experiment [13], -0.0708. Moreover, the z-score is -3.31 in experiment [14]; -1.28 in experiment [15]; -1.83 in [16]; -0.543 (inactive) in [17]; 0.485 in experiment [18]; -0.347 in experiment [19]. In addition, the z-score in experiment [20] is -0.123 (inactive). In [2], this molecule showed a composite z-score of -0.147.
Consider `C=C(/C=C/CNS(=O)(=O)c1ccc(C)cc1)[C@H](O)[C@H]1CCCN1S(=O)(=O)c1ccccc1[N+](=O)[O-]`, for which the z-score was 0.611 (inactive) in experiment [1]; 11.5 (active) in [3]; 1.43 (inactive) in experiment [4]; 0.643 (inactive) in experiment [5]; 0.647 (inactive) in experiment [6]; 0.229 in experiment [7]. The z-score in [8] is -0.358 (inactive); in [9], -1.6 (inactive); in [10], -1.6; in experiment [11], 0.623; in [12], 0.581; in experiment [13], -0.291. The z-score is -1.28 in experiment [14]; -0.264 in experiment [15]; -1.79 in [16]; -0.221 (inactive) in experiment [17]; -0.525 in [18]; -0.0633 in experiment [19]. In [20], the z-score was 0.594 (inactive). The same molecule showed a composite z-score in [2] of -0.185.

The values above are taken from PubChem BioAssay.
